± gives the uncertainty stated by the source. The full ranking holds about 9,900 compounds; the median of “viability index relative to DMSO control” is about 1, and the lowest 2% start at about 0.85. The sample holds the lowest values, similar compounds and a random draw of the others, so the mix is not that of the screen.

The values below come from the supplement of paper PMC4723716.

In the assay the test system is Plasmodium falciparum NF54 stage V gametocytes. As to the kind of experiment: viability index relative to DMSO control (fraction); higher = less gametocyte killing. To be noted: 2.5 µM, library set: Broad Institute DOS, incubation time: 72 h. The protocol: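 Broad DOS informer set and blood-stage-active DOS compounds screened in duplicate at 2.5 µM against P. falciparum NF54 stage V gametocytes with the serum-free one-step SaLSSA (1536-well): 72 h at 37 °C under low oxygen, then saponin lysis and MitoTracker Red CMXRos staining, with high-content imaging. Viability index = viable-object count divided by the plate mean of DMSO wells (0 = killed, about 1 = inactive).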

In turn, `C[C@H](NC(=O)C[C@@H]1C=C[C@H](NS(=O)(=O)c2cccc(F)c2)[C@H](CO)O1)c1ccccc1` came in with a viability index of 1.08 ± 0.11.
The result for `COc1cccc(S(=O)(=O)N(C)C[C@@H]2OCc3ccccc3-c3c(n(C)c4ccccc34)C(=O)N([C@@H](C)CO)C[C@H]2C)c1` reads 0.977 ± 0.016; that for `COc1ccc(S(=O)(=O)N(C)C[C@H]2OCCCC[C@H](C)Oc3ccc(NC(=O)Cc4ccccc4)cc3C(=O)N([C@@H](C)CO)C[C@H]2C)cc1`, 0.791 ± 0.031.
With `O=C(NCc1ccccc1)[C@H]1[C@H](CO)[C@H]2Cn3c(cccc3=O)[C@@H]1N2C(=O)Cc1ccccn1` the figure was 1.01 ± 0.015; with `CN1[C@@H]2CN(C(=O)C3CCCCC3)c3ccccc3[C@@H]2[C@@H]1CO`, 1.06 ± 0.063.
With `C[C@@H]1C/C=C/C[C@H](c2cccc(Cl)c2)NC(=O)[C@@H](Cc2ccccc2)N(C)C(=O)c2ccccc2O1.C[C@@H]1C/C=C\C[C@H](c2cccc(Cl)c2)NC(=O)[C@@H](Cc2ccccc2)N(C)C(=O)c2ccccc2O1` the figure was 0.9516 ± 0.0088; with `CN1C(=O)c2cc(NC(=O)c3ccc(F)c(F)c3)ccc2OC[C@H]2O[C@@H](CC(=O)N3CCCCC3)CC[C@H]21`, 1.1 ± 0.0047; with `C[C@@H]1C/C=C/C[C@@H](c2cccc(Cl)c2)NC(=O)[C@@H](Cc2ccccc2)N(C)C(=O)c2ccccc2O1.C[C@@H]1C/C=C\C[C@@H](c2cccc(Cl)c2)NC(=O)[C@@H](Cc2ccccc2)N(C)C(=O)c2ccccc2O1`, 0.812 ± 0.044.
As to `O=C(C1CCOCC1)N1CC(=O)N2[C@@H](CO)[C@H](c3ccc(C#CCc4ccccc4)cc3)[C@@H]2C1`, the viability index was 1.084 ± 0.0042.
With `C[C@H]1CN([C@@H](C)CO)C(=O)CCCn2nncc2CO[C@@H]1CN(C)Cc1ccccc1C(=O)O` the figure was 1.04 ± 0.031; with `O=C(N[C@H]1CC[C@@H](CCn2cc(-c3ccccc3F)nn2)O[C@H]1CO)c1ccc2c(c1)OCO2`, 1.1 ± 0.06; with `COc1ccc2c3c([C@@H](CO)N(Cc4nccs4)C[C@]33CCN(CC4CCCC4)CC3)n(C)c2c1`, 0.848 ± 0.029.
As for `N#C[C@H]1[C@@H](c2ccccc2-c2ccc(F)cc2)[C@@H](CO)N1C(=O)Cc1cccnc1`, the viability index was found to be 1.15 ± 0.046.
The result for `N#Cc1ccc(-c2ccc([C@@H]3[C@@H]4CN(C(=O)c5cccnc5)C[C@H]3N4)cc2)cc1` reads 0.81 ± 0.2.
The result for `O=C(c1ccccn1)N1CC2(C1)[C@@H](c1ccccc1)[C@@H](CO)N2C(=O)C1CCCCC1` reads 1.041 ± 0.0089.
With `Cc1noc(C)c1NC(=O)N1C[C@@H](O)COC[C@H]2O[C@@H](CC(=O)N[C@@H]3CCN(Cc4ccccc4)C3)CC[C@@H]21` the figure was 0.994 ± 0.052; with `Cc1ccccc1S(=O)(=O)Nc1ccc2c(c1)C(=O)N(C)[C@@H]1CC[C@H](CC(=O)O)O[C@@H]1CO2`, 1.01 ± 0.033.
For `COc1ccc2c3c([nH]c2c1)[C@@H](CO)N(C[C@]31CCN(Cc2ccccc2Cl)CC1)S(=O)(=O)c1cn(C)cn1`, the viability index was 0.955 ± 0.018.
The result for `C[C@@H]1CN([C@H](C)CO)C(=O)c2cc(C#Cc3ccccc3)cnc2O[C@H]1CN(C)C(=O)c1ccccc1` reads 0.965 ± 0.019; that for `O=C(Nc1cccc(F)c1)N1CCCCN2[C@H](CO)[C@@H](c3ccc(C#Cc4cccnc4)cc3)[C@H]2C1`, 0.8437 ± 0.0061; that for `Cc1cccc(-c2ccc([C@H]3[C@@H]4CN(Cc5cccc(F)c5)C[C@H]3N4)cc2)c1`, 1.053 ± 0.0043.
With `Cc1cccc(-c2ccc([C@@H]3[C@@H]4CN(C(=O)CN(C)C)C[C@H]3N4)cc2)c1` the figure was 0.477 ± 0.045.
For the molecule `COc1ccc2c3c([C@@H](CO)N(CC4CC4)C[C@]33CN(C3)C(=O)c3ccc4OCOc4c3)n(C)c2c1`, the viability index is 1.02 ± 0.016.
The result for `CC(C)(C)[S@@](=O)N1Cc2cc(C(=O)NC3CCC3)nc(-c3cccc(Br)c3)c2[C@H]1CCO` reads 0.994 ± 0.058; that for `C[C@H]1CN([C@@H](C)CO)C(=O)c2ccccc2-c2ccccc2CO[C@H]1CN(C)C(=O)Nc1ccc(-c2ccccc2)cc1`, 0.724 ± 0.14; that for `COc1ccc2c3c([nH]c2c1)[C@H](CO)N(C[C@]31CCN(CC1)C(=O)Nc1ccc(F)cc1F)C(C)=O`, 0.748 ± 0.035.
`Cc1noc(C)c1S(=O)(=O)N(C)C[C@H]1OCCCC[C@H](C)Oc2ccc(NS(=O)(=O)c3cn(C)cn3)cc2C(=O)N([C@H](C)CO)C[C@@H]1C` yielded a viability index of 1.08 ± 0.019.
With `O=C(O)C[C@H]1C[C@H]2c3cc(NC(=O)Nc4ccc(C(F)(F)F)cc4)ccc3O[C@H]2[C@@H](CO)O1` the figure was 1.06 ± 0.041; with `COc1cccc(-c2ccc([C@@H]3[C@@H]4CN(S(=O)(=O)Cc5ccccc5)C[C@H]3N4)cc2)c1`, 0.808 ± 0.031; with `COc1ccc2c3c([nH]c2c1)[C@@H](CO)N(Cc1ccc(Cl)cc1)C[C@]31CCN(Cc2nccs2)CC1`, 0.814 ± 0.015.
The result for `COCC#Cc1ccc([C@@H]2[C@@H](CO)N3C(=O)CN(C(=O)c4ccncc4)C[C@H]23)cc1` reads 1.12 ± 0.087; that for `C[C@@H]1CN([C@H](C)CO)C(=O)c2cc(C#Cc3ccccc3)cnc2O[C@@H]1CN(C)C(=O)c1ccccc1`, 0.966 ± 0.057.
The result for `Cc1noc(C)c1NC(=O)N(C)C[C@@H]1OCc2cn(nn2)CCCC(=O)N([C@H](C)CO)C[C@@H]1C` reads 1.08 ± 0.1.
Regarding `COc1cccc(S(=O)(=O)N2CCCCN3[C@H](C2)[C@H](c2ccc(C#CCC(C)C)cc2)[C@@H]3CO)c1`, the viability index turned out to be 0.9833 ± 0.0041.
Molecule `OC[C@H]1[C@@H](c2ccc(-c3cccc(F)c3)cc2)[C@@H]2CN(Cc3cncnc3)CCCCN12` returned a viability index of 0.963 ± 0.1.
Turning to `COc1ccc(C(=O)Nc2ccc3c(c2)C(=O)N(C)[C@@H]2CC[C@@H](CC(=O)NCC4CC4)O[C@H]2CO3)cc1`, the viability index was found to be 0.932 ± 0.15.
